Screening data (PubChem BioAssay)
Most compounds without a hit are left out; they make up all but 3.1% or so of the library.
Mito fusion act: blocks mitochondrial division or promotes mitochondrial fusion | S. cerevisiae fusion-defective mutant growth rescue, CellTiterGlo 48 h | Potency, µM (highest dose often 46.1 µM), for inactives: at the top dose growth rescue (activation), hits mostly activators | actives 0.23% (n = 320,000); also: % of control where 0% means no effect; nearly all actives have a fitted effect of over 45% in size
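Temperature-sensitive fusion-defective S. cerevisiae (e.g. fzo1-1, mgm1-5) were grown with compound in YPEG medium (3% ethanol, 3% glycerol) for 48 hours at 37C. Growth rescue was measured as viability by CellTiterGlo luminescence after 10 minutes at ambient.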
TrxR1 substrate: rat thioredoxin reductase 1 substrate activity; O89049; purified TrxR1 substrate turnover, NADPH consumption readout; Potency, µM (doses to about 114 µM), inactives show at the top dose activity change, negative = substrate turnover; actives 0.01% (n = 390,000); AID 588456; also: % is scaled to controls: 0 for no effect and ±100 for the full control effect; nearly all actives have a fitted effect of over 50% in size
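Rat TrxR1, dispensed at 90 nM, was prereduced with 400 uM NADPH (final) for 5 min at ~22 deg C, then incubated with compound 15 min before 400 uM selenite. A first-read NADPH fluorescence drop versus no-compound background flagged substrates.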
A549 tox: A549 cytotoxicity, counter-screen for Nrf2 inhibitors | A549 ARE-Fluc cells, CellTiter-Fluor viability, 18-24 h | Potency, µM (doses to about 46 µM), for the others: top-dose activity change, negative = cytotoxicity, hits mostly inhibitors | actives 0.16% (n = 390,000) | AID 504648; also: % is scaled to controls: 0 for no effect and ±100 for the full control effect
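A549 ARE_Fluc cells in 5% FBS OPTI-MEM were exposed to compounds in concentration-response for 18-24 h at 37 deg C. Viability was read by CellTiter-Fluor fluorescence (Ex 405/Em 525) after 30 min, before the luciferase read.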
Nrf2 block: inhibitors of Nrf2 signaling | AID 504444 | actives 2.1% (n = 360,000) | Potency, µM (top dose mostly 46 µM), for the others: top-dose activity change, negative = inhibition, usual class: inhibitors | A549 ARE-Fluc reporter, luciferase luminescence, 18-24 h; also: % is scaled to controls: 0 for no effect and ±100 for the full control effect; nearly all actives have a fitted effect of over 60% in size
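Cells were seeded and rested 2 h, then exposed to compounds for 18-24 h. CellTiter-Fluor was read first as a viability measure. BugLite was added 15 min before the final luminescent read of ARE-luciferase activity in A549 cells.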
IDH1 R132H inh: inhibitors of human mutant IDH1 R132H; IDH1-R132H enzyme, NADPH consumption, diaphorase/resazurin fluorescence; actives 0.093% (n = 390,000); AID 602179; Potency, µM (highest dose often 76.6 µM), for the others: at the highest dose activity change, negative = inhibition, hits mostly inhibitors; O75874; also: % is scaled to controls: 0 for no effect and ±100 for the full control effect; nearly all actives have a fitted effect of over 65% in size
Target sequence (O75874 whole entry R132H, stated change not applied): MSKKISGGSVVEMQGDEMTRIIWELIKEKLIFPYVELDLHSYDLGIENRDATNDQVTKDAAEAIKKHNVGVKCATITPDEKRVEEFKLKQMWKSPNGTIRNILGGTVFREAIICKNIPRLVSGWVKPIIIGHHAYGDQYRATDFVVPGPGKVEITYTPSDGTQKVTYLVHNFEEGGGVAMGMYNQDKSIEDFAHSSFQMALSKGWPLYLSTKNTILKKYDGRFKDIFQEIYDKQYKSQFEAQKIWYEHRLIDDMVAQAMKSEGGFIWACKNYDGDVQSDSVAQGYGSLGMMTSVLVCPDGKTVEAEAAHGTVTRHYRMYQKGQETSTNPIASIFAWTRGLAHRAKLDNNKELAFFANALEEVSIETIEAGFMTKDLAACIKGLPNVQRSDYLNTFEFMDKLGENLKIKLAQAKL
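IDH1-R132H (0.5 ug/mL dispensed) in pH 7.5 Tris buffer was preincubated 30 min with compound, then given a substrate mix of 0.016 mM NADPH and 2 mM alpha-KG for 80 min at room temperature; remaining NADPH was read by diaphorase/resazurin fluorescence.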
TrxR1 inh: rat TrxR1 inhibition; O89049; recombinant rTrxR1, NADPH fluorescence consumption, selenite substrate; Potency, µM (top dose mostly 114 µM), inactives show at the highest dose activity change, negative = inhibition, actives largely listed as inhibitors; actives 1% (n = 390,000); AID 588453; also: % is scaled to controls: 0 for no effect and ±100 for the full control effect; nearly all actives have a fitted effect of over 65% in size
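Rat TrxR1 (90 nM in the dispensed reagent) was pre-reduced with 400 uM NADPH for 5 min at room temperature, then incubated with compound for 15 min. After 400 uM selenite was added, NADPH fluorescence (Ex 340/Em 450 nm) was followed for 8 min.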
* = called active by the depositor; i = inactive; u = inconclusive; x = no result shown; ! = a repeat was not active; [ ] = remark or other dose. Calls follow the shape of the dose curve; as a rule, active = well fitted curve in the direction sought with a large enough effect; inconclusive = small, poorly fitted or top-dose-only effect, or another doubt; inactive = no such curve, though single readings can be large; an effect the other way counts as inactive or inconclusive. Potency is read from the fitted curve at half-maximal effect.

SMILES	Mito fusion act	TrxR1 substrate	A549 tox	Nrf2 block	IDH1 R132H inh	TrxR1 inh
COCCCNC(=O)C1CCN(c2nc3ccc(C)cc3[nH]2)CC1	x	2.3%[57.1 µM]	12.6%	x	10.2%	5.9%[57.1 µM]
COc1ccc(CCNC(=O)c2ccc(Cl)c(S(=O)(=O)N3CCCC3)c2)cc1	6.6%	-1.6%	-5.1%	16.4µM*	0.0%	19.6%
C#CCNC(=O)C1=C[C@H](C(C)(C)C)C[C@H](OCc2ccc(CO)cc2)O1	-3.2%	9.5%[57.1 µM]	-4.9%	12.7%	-3.2%	4.2%[57.1 µM]
Cc1ccc(C)c(S(=O)(=O)NCc2ccc(C(=O)N3CCC(Cc4ccccc4)CC3)cc2)c1	8.9%	5.1%	-10.6%[1.84 µM]	16.4µM*	1.1%	26.9%
COc1ccc(/C=C2\C(=O)ON=C2c2ccccc2)cc1OC	-4.3%	10.6%	5.3%	14.3%	6.7%	31.6µM*
CN(Cc1cnc2nc(N)nc(N)c2n1)c1ccc(C(=O)N[C@@H](CCC(=O)O)C(=O)O)cc1	-48.1%	118.3%[57.1 µM]	-18.2%	1.46µM*!	9.5%	19.2%[57.1 µM]
CN1CCN(c2ccnc(N(C)CCCCCCN)n2)CC1	x	6.2%	x	x	x	4.7%
Nc1nc(N)nc(-c2ccc([N+](=O)[O-])o2)n1	x	-5.8%[57.1 µM]	-6.5%	-14.3%	-6.9%	-28.6%
Cc1cc(C)c(Cn2c3ccccc3c3cnn(CC(=O)NCCc4ccccc4)c(=O)c32)c(C)c1	x	4.2%	6.8%	u	-8.0%	-0.8%
CCC(Sc1nc(C)cc(C)n1)C(=O)NC1=NN=C(c2ccc(C)cc2)CS1 (stereo unspecified)	-7.1%	1.6%[57.1 µM]	u	u	46.5µM*	4.8%[57.1 µM]
Cc1ccc(C)c(S(=O)(=O)NCc2ccc(C(=O)N3CCN(C)CC3)cc2)c1	-6.5%	6.2%	-2.4%	9.2%	7.4%	20.7%
Cc1ccc(C2C(C#N)=C3N=C(N)c4ccccc4N3C3=C2C(=O)CCC3)cc1 (stereo unspecified)	-3.8%	-2.9%	-7.6%	-18.2%	-9.0%	-3.0%
CCCCCCCCOC(=O)c1cc([N+](=O)[O-])c(Sc2ncnc3nc[nH]c23)c([N+](=O)[O-])c1	x	-7.4%	-23.7%	-19.8%	2.2%	39.8µM*
Cc1nc([N+](=O)[O-])cn1CC(O)c1ccc2c(c1)OCCO2 (stereo unspecified)	x	-3.1%	x	x	x	11.9%
Cc1ccc(S(=O)(=O)c2ncccc2N)cc1	-7.4%	5.2%[2.29 µM]	0.1%	-1.2%	4.6%	16.9%[2.29 µM]
CCn1c(SCC(=O)Nc2cc(Cl)ccc2OC)nc2c([nH]c3ccccc32)c1=O	x	5.2%[57.1 µM]	-0.7%	x	3.4%	23.1%[57.1 µM]
O=C1C(=O)C(c2cc(O)c(O)c(O)c2)Oc2cc(O)cc(O)c21 (stereo unspecified)	x	-5.6%	-21.1%	2.6%	x	12.6µM*
O=C(CSc1nc2ccccc2n1Cc1ccccc1)N/N=C/c1ccco1	-5.2%	-0.6%[57.1 µM]	-18.1%	8.2µM*	0.4%	-12.6%[57.1 µM]
CCCn1nc(C(=O)Nc2nc(-c3ccccn3)cs2)c2ccccc2c1=O	5.2%	-4.6%	-23.2%	8.2µM*	-10.2%	-3.0%
COc1ccc(C2C(C(C)=O)=C(O)C(=O)N2c2ccc(O)cc2)cc1 (stereo unspecified)	0.3%	-16.1%	-4.5%	-4.1%	12.4%	-13.2%
COc1cc(NC(=O)C(CC(C)C)NS(=O)(=O)c2ccc3c(c2)CCCC(=O)N3)cc(OC)c1 (stereo unspecified)	x	-2.7%[57.1 µM]	0.9%	u	14.5%	0.8%[57.1 µM]
Cc1cccc(Cn2cnc3c(cnn3C(C)(C)C)c2=O)c1F	x	-8.0%	x	x	x	-1.2%
Cc1ccc(-c2nc3cc(NC(=O)C(C)C)ccc3o2)cc1	16.8%	28.6%[57.1 µM]	-5.1%	u	2.5%	-1.7%[57.1 µM]
O=c1cc(CO)oc(C(Nc2ccccn2)c2ccc(C(F)(F)F)cc2)c1O (stereo unspecified)	2.8%	-9.1%	0.0%	14.0%	-1.7%	-17.7%
CCC(=O)Nc1nc2ccccc2n1Cc1ccc(Cl)cc1	8.5%	-0.8%	-6.9%	20.6µM*	2.5%	20.2%
SMILES	Mito fusion act	TrxR1 substrate	A549 tox	Nrf2 block	IDH1 R132H inh	TrxR1 inh
CCc1cccc(NC(=O)C(CC(C)C)NS(=O)(=O)c2ccc3c(c2)oc(=O)n3C)c1 (stereo unspecified)	x	-7.2%	-7.0%	u	-15.0%	-2.0%
O=C(Nc1cc(Cl)ccc1Cl)N1CCCC1	13.3%	-6.5%	5.5%	-8.6%	0.0%	-8.5%
CCOc1ccc(Nc2c(S(=O)(=O)c3ccccc3)cnc3ccc(CC)cc23)cc1	x	-0.2%	-30.0%	u	8.3%	16.4%
COc1ccccc1N(O)C1CC(=O)N(c2ccc(Br)cc2)C1=O (stereo unspecified)	-2.4%	-8.9%	-13.8%	20.9%	7.6%	44.7µM*
CCc1c(C)nc2ncnn2c1N1CCC(C(=O)NCc2cccs2)CC1	2.9%	-1.3%	-0.7%	18.4µM*	4.4%	8.9%
Cc1cc(=O)oc2cc(OC(=O)CCN3C(=O)c4ccccc4C3=O)ccc12	-4.3%	262.7%	-4.3%	5.4%	1.3%	39.8µM*
O=c1c(Cl)c(N2CCCCC2)cnn1-c1nc2ccccc2[nH]1	-6.2%	-3.2%	-1.4%	16.4µM*	2.0%	2.4%
O=C(C[n+]1csc2ccccc21)c1ccc(I)cc1	x	14.1%	x	x	x	9.3%[0.0914 µM]
CCC(=O)Nc1c(S(=O)(=O)c2ccccc2)c2nc3ccccc3nc2n1C(C)c1ccccc1 (stereo unspecified)	u	45.8%	-24.4%	18.4µM*	-6.6%	-14.7%
COc1cc(/C=C2/SC(=S)N(Cc3ccccc3)C2=O)cc(Cl)c1O	0.2%	12.8%[57.1 µM]	u	u	u	5.2%[57.1 µM]
CCc1ccc(CNC(=O)CCCN2C(=O)CCn3nc(-c4cccn4C)cc32)cc1	x	-0.5%[57.1 µM]	-1.4%	x	-6.7%	9.0%[57.1 µM]
CCc1ccc(OCCNC(=O)c2cc(SC)ccc2Cl)cc1	2.3%	-6.2%	u	18.4µM*	-2.2%	3.0%
Cc1ccc(NC(=O)c2ccc(-n3cccn3)c([N+](=O)[O-])c2)cc1	-2.2%	-3.7%	6.1%	u	19.1%	-27.9%
Cc1cccc(C)c1NC(=O)CCCN1C(=O)C(c2ccccc2)Oc2cccnc21 (stereo unspecified)	12.6µM*	4.3%	-2.5%	2.5%	7.3%	17.4%
Oc1ccc(CNc2ccccc2)c2cccnc12	0.8%	-3.5%	-13.5%	5.17µM*	4.4%	u
CCCNC(=O)c1nnsc1S(=O)(=O)c1ccc(Cl)cc1	-5.0%	2.7%[57.1 µM]	u	23.1µM*	-1.1%	u
O=C(CCCN1C(=O)/C(=C/c2ccccc2Cl)SC1=S)NCCCN1CCOCC1	1.5%	-14.1%	u	14.6µM*	4.4%	-23.5%
CCN(CC)CCNC(=O)c1cc(-c2cccnc2)nc2ccc(S(=O)(=O)N3CCC(C)CC3)cc12	1.6%	-4.1%	23.1µM*	u	0.0%	0.8%
Cc1ccc(C(=O)Nc2cccnc2)cc1S(=O)(=O)N1CCCC1	-0.6%	3.1%	-0.2%	u	-0.5%	1.3%
NC(=O)COc1ccc(/C=C2\C(=O)ON=C2c2ccccc2)cc1	-5.7%	-8.3%	-3.2%	1.3%	4.8%	28.2µM*
Oc1ccccc1C1Nc2cccc3cccc(c23)N1	-0.9%	10.6%[57.1 µM]	-7.0%	17.5%	6.0%	-38.9%
O=C1/C(=C/C=C/c2ccco2)SC(=S)N1c1ccc(O)cc1	-0.7%	-3.6%	-8.2%	6.2%	0.0%	35.5µM*
